Measured values: PubChem BioAssay (Tox21)
Values without a mark were called inactive. Activity calls are given as the source filed them. Calls follow the shape of the dose curve; as a rule, active = well fitted curve in the direction sought with a large enough effect in the repeat runs; inconclusive = weak or mixed curves; inactive = flat fitted curve, though single readings scatter.

assay: qHTS assay to test for compound auto fluorescence at 460 nm (blue) in HepG2 cells (AID 720687); settings: autofluorescence 405/460 nm, 1 h; series mostly up to 91.3 µM; fluorescence, % of fluorescent control: at the top concentration
Text: U.S. Tox21 Program National Center for Advancing Translational Sciences [NCATS] NIH Chemical Genomics Center [NCGC] U.S. Environmental Protection Agency [EPA] National Institutes of Environmental Health Sciences [NIEHS] National Toxicology Program [NTP] U.S. Food and Drug Administration [FDA] Tox21 Assay Overview: Compound auto fluorescence often interferes with screening of the compound library against various biological targets and signaling pathways. Some of these compounds may have fluorophoric properties. Such properties may interfere with the assay outputs resulting in false positives and/or negatives. To decrease such complications and ensure the compound activities are relevant in terms of biological response, the Tox21 10K compound library was screened for auto fluorescence. From the fluorophores used as reporter signals in our screening assays, the auto fluorescence equivalencies of compounds against three fluorophores have been evaluated: Triamterene, Fluorescein and Rose Bengal sodium for blue, green and red fluorescence, respectively. The fluorescence intensities were measured using Excitation/Emission wavelengths at 405/460nm, 485/535nm and 540/590nm for blue, green and red labels, respectively. This assay includes the blue fluorescence data.
Tox21 Assay Protocol Summary: 2,000 HepG2 cells in 5 uL of culture medium (MEM containing 10% FBS) per well were dispensed into black wall/clear bottom 1536-well plates using a Multidrop Combi Dispenser (ThermoFisher Scientific, Waltham, MA). The assay plates were incubated overnight at 37 C to allow cell attachment to the well bottom, followed by the transfer of 23 nL compound or DMSO vehicle by a pintool work station (Kalypsys , San Diego, CA). After the assay plates were incubated for 1 hr at 37 C and 5% CO2, fluorescence intensities in the assay plates were measured by an Envision (PerkinElmer, Shelton, CT) plate reader using three labels for measuring blue, green and red fluorescence at […] 460, 535 and 590 nm respectively.
% is scaled to controls: 0 for no effect and ±100 for the full control effect; potency is read from the fitted curve at half-maximal effect; tags tell the direction and shape of the fitted curve or compound fluorescence and quenching.

SMILES | fluorescence, % of fluorescent control | Potency
CCC(=O)C(=O)CC | 0.032% [at 95.7 µM] | 
O=C(Oc1ccccc1)Oc1ccccc1 | 0.103% | 
CC1=CCC(=C(C)C)CC1 | -0.0544% | 
C=C(C)C(=O)OCCCCCCCCCC | -0.0203% | 
CC[N+](CC)(CC)CCOc1ccc(/C=C/c2ccccc2)cc1 |  | inactive
O=S(=O)(O)c1ccc(N=Nc2c(O)ccc3ccccc23)cc1 | -0.954% | 
CCCC(=O)OCCc1ccccc1 | 0.0155% | 
COc1ccc2cc1Oc1ccc(cc1)C[C@H]1c3c(cc4c(c3Oc3cc5c(cc3OC)CCN(C)[C@@H]5C2)OCO4)CCN1C | 9.22% [at 46 µM] | 
CNC(=O)c1ccccc1Sc1ccc2c(/C=C/c3ccccn3)n[nH]c2c1 | 0.0506% [at 46 µM] | 
Sc1nc2ccccc2s1 | 0.197% | 
NC(=S)NC(N)=S | -0.0916% | 
CCN(CC)c1ccc2c(-c3ccc(S(=O)(=O)O)cc3S(=O)(=O)[O-])c3ccc(=[N+](CC)CC)cc-3oc2c1 | 0.0135% [at 95.7 µM] | 
Cc1cc(C(C)(C)C)c(O)c(C)c1Cn1c(=O)n(Cc2c(C)cc(C(C)(C)C)c(O)c2C)c(=O)n(Cc2c(C)cc(C(C)(C)C)c(O)c2C)c1=O | 0.0108% | 
OC12N=C(c3ccccc3)SC1Cc1cc(Cl)ccc12 (stereo not given) | 0.416% | 
CCCCCCCC/C=C\CCCCCCCCN | -0.0129% [at 46 µM] | 
CCC(COC(=O)CCS)(COC(=O)CCS)COC(=O)CCS | 0.0991% | 
c1cnccn1 | 0.0252% [at 95.7 µM] | 
CCC(=O)OC(=O)CC | 0.0034% | 
Cc1ccc(C)cc1 | 0.0243% | 
CC[C@H](C)COC(=O)/C=C/c1ccc(N=Cc2ccc(OC)cc2)cc1 | 4.81% | 

SMILES | fluorescence, % of fluorescent control | Potency
CCOC(=O)NNc1ccc(N(CC)CC(C)O)nn1 (stereo not given) | 0.0148% [at 46 µM] | 
CCO[Si](OCC)(OCC)OCC | -0.115% [at 95.7 µM] | 
CC(=O)c1ccc(C(C)=O)cc1 | -0.0608% [at 95.7 µM] | 
Clc1sc(Cl)c(Cl)c1Cl | -0.157% | 
CCCCCCCCCCCCOC(=O)c1ccc(O)cc1 | 0.0668% | 
CC(C)(C)CC(C)(C)c1ccc(Nc2ccc(C(C)(C)CC(C)(C)C)cc2)cc1 | 0.0384% [at 3.72 µM] | 
Cc1c2ccccc2c(C)c2c1ccc1ccccc12 |  | inactive
CC[N+](CC)(CC)CCOC(=O)C(C1CCCC1)C1CCCC1 | -0.0221% [at 46 µM] | 
Cc1cc(-n2nc3ccc(Cl)cc3n2)c(O)c(C(C)(C)C)c1 | -0.0575% [at 46 µM] | 
Cc1ccc(-c2ccccc2)cc1 | 0.151% | 
COc1ccc(-c2coc3cc(O)ccc3c2=O)cc1 | 0.661% | 
C#C[C@]1(OC(C)=O)CC[C@H]2[C@@H]3CCC4=C/C(=N/O)CC[C@@H]4[C@H]3CC[C@@]21CC | -0.199% [at 46 µM] | 
O=C(O)c1cc(O)c2ccccc2c1O | -0.0698% | 
OC[C@@H](O)[C@@H](O)CO | 0.027% | 
O=C(O)CN(CCN(CC(=O)O)CC(=O)O)CC(=O)O |  | inactive
C=C(CC)C(=O)c1ccc(OCC(=O)O)c(Cl)c1Cl |  | inactive
O=S(=O)(O)c1ccc(Nc2nc(Nc3ccc(/C=C/c4ccc(Nc5nc(Nc6ccc(S(=O)(=O)O)cc6)nc(N(CCO)CCO)n5)cc4S(=O)(=O)O)c(S(=O)(=O)O)c3)nc(N(CCO)CCO)n2)cc1 |  | 35.5 µM [fluorescent] (active)
Oc1ccccc1O |  | inactive
COC(=O)c1ccccc1OC | 0.0105% | 
O=C(/C=C/c1ccc(O)c(O)c1)O[C@@H](C(=O)O)[C@@H](OC(=O)/C=C/c1ccc(O)c(O)c1)C(=O)O | 5.54% | 
